Bioassay records: PubChem, several laboratories
PfHsp90 yeast 2 – reduces growth (ATP signal) of yeast expressing P. falciparum Hsp90; S. cerevisiae expressing PfHsp90, BacTiter-Glo ATP, 48 h; yeast lacking PDR1 and PDR3 efflux regulators; inhibition, % at 9.4 µM; actives 0.32% (n = 310,000); AID 504621;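 active = every replicate shows inhibition above about 80%, whatever the replicate mean, limit read from the data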;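 note: 0% = DMSO neutral controls and 100% = 20 µM radicicol positive controls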
NLRP3 yeast inh – blocks the NALP3 inflammasome reconstituted in yeast; Yeast reconstituted NLRP3/ASC/caspase-1, beta-gal luminescence, 24 h; inhibition, % at 10 µM; actives 0.39% (n = 330,000);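 active = inhibition of 50% or more; inactive = inhibition below 50%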;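 note: plate controls were induced DMSO wells for no effect and uninduced yeast grown without galactose for full effect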
TIM10 inh – inhibits growth of TIM10 yeast strain. S. cerevisiae TIM10 strain growth, BacTiter-Glo luminescence, 24 h. inhibition, % at 10 µM. actives 1.4% (n = 330,000);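 active = inhibition of 40% or more at the single tested concentration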;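 note: wild-type TIM10 isogenic control strain grown at permissive 25 °C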
tim23-1 inh – tim23-1 yeast growth inhibition; S. cerevisiae tim23-1 growth, BacTiter-Glo luminescence, 24 h; actives 1.3% (n = 330,000); inhibition, % at 20 µM;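 active = growth inhibition of the mutant yeast at or above 50%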;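 note: temperature-sensitive mutant grown at 25 °C; plate controls were DMSO-treated mutant yeast for no effect and medium wells lacking yeast for full effect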
tim10-1 inh – inhibits growth of tim10-1 mutant yeast; S. cerevisiae tim10-1 ts strain growth, BacTiter-Glo, 24 h; inhibition, % at 20 µM; actives 2.2% (n = 330,000); AID 463190;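 active = inhibition of at least 40%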;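 note: mutant grown at 25 °C; 0% = DMSO wells with yeast and 100% = wells holding no yeast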
tim10-1 conf – confirmation of tim10-1 mutant yeast growth inhibitors; shares compounds with tim10-1 inh; S. cerevisiae tim10-1 ts strain growth, BacTiter-Glo, 24 h; inhibition, % at 20 µM; actives 56% (n = 7,400);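 active = inhibition of yeast growth at or above a set limit in either of two repeat tests at 20 µM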;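 note: tim10-1 mutant grown at permissive 25 °C to find synthetic lethal compounds; 0% = DMSO yeast wells and 100% = medium wells without yeast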
Numbers without * were called inactive; / = not tested or not shown. Hits are enriched below; roughly 3.7% of the tested compounds scored in any of these assays.

SMILES | PfHsp90 yeast 2 | NLRP3 yeast inh | TIM10 inh | tim23-1 inh | tim10-1 inh | tim10-1 conf
O=C(CN(Cc1ccc(Br)cc1)S(=O)(=O)c1ccccc1)NCc1cccnc1 | 7.9 | -0.4 | 2.4 | 16.8 | 35.2 | /
CC(C)(C)OC(=O)N(CCc1ccccc1)Cc1ccccc1OCc1cccc(NC(=O)C2CCC2)c1 | -14.6 | / | / | / | / | /
COc1ccc(S(=O)(=O)N2CCOCC2)cc1NC(=O)c1cc2ccccc2o1 | / | 17.8 | 1.8 | 22.5 | 21.0 | /
CCOC(=O)CSc1cc(C)c(C#N)c2nc3ccccc3n12 | 13.7 | 6.0 | -3.1 | 28.0 | 41.2* | 26.3
Oc1ccccc1CNc1ccc(OC(F)(F)F)cc1 | -26.4 | 6.7 | 32.9 | 33.4 | 42.4* | 27.4
Cc1ccn2c(NCc3ccccc3)c(-c3cccs3)nc2c1 | 12.8 | 10.6 | 29.0 | 45.9 | 45.9* | 29.9
Cc1nc2cc(C(=O)N3c4ccccc4CC3C)ccc2s1 (stereo not given) | 2.8 | -5.4 | 8.2 | 31.4 | 43.0* | 8.7
CCOC(=O)C1=C(C)N=c2s/c(=C/c3ccccc3)c(=O)n2C1c1ccc(OC)c(OC)c1 (stereo not given) | -18.1 | 6.8 | -12.2 | 12.7 | -2.8 | /
CCOC(=O)CSc1cc(-c2ccccc2)nc2ncnn12 | 9.0 | 13.7 | 33.6 | 35.9 | 43.7* | 34.5*
O=C1/C(=C/c2cccnc2)SC(=S)N1N1CCOCC1 | -14.1 | 26.7 | 28.9 | 47.3 | 51.6* | 40.1*
C/C(=N\NC(=S)Nc1ccc(C)c(C)c1)c1ccc(N2CCOCC2)cc1 | -3.7 | 0.8 | 30.6 | 47.9 | 40.7* | 25.3
CN(CC(=O)Nc1ccccc1Cl)CC(=O)Nc1sc2c(c1C(N)=O)CCC2 | -3.6 | 6.8 | 13.0 | 24.3 | 16.6 | /
Cc1oc(-c2ccc(Cl)cc2)nc1CS(=O)CC(=O)NC1CCCCC1 (stereo not given) | 7.4 | -24.7 | 32.0 | 41.5 | 40.3* | 33.0*
COc1cc(C(=O)Nc2ccc3nc(N4CCOCC4)sc3c2)cc(OC)c1OC | -9.1 | 7.0 | 22.1 | 30.3 | 41.2* | 15.6
Cc1ccc(C(C)C)c(OCCNCCc2ccccc2)c1 | 7.1 | 39.5 | 11.9 | 7.9 | 10.3 | /
CC(OC(=O)CCCN=C1NS(=O)(=O)c2ccccc21)C(=O)Nc1ccccc1[N+](=O)[O-] (stereo not given) | 12.7 | 26.9 | 1.7 | 1.6 | -18.9 | /
O=C(/C=C/c1ccncc1)c1ccc2c(c1)OCCO2 | 9.8 | 25.7 | 31.9 | 25.5 | 45.8* | 38.5*
CCCCN=c1scc(-c2ccc3c(c2)NC(=O)CO3)n1N=C1CCCC1 | / | -0.3 | 31.5 | 22.2 | 43.8* | 6.6
Cc1ccc(S(=O)(=O)N2CCOCC2)cc1NC(=O)COc1ccccc1Cc1ccccc1 | 1.0 | 24.8 | 6.0 | 23.5 | 18.0 | /
CCOc1ccc(NC(=O)CC2CC(C)(C)OC2=O)cc1 (stereo not given) | 1.9 | -1.0 | 3.4 | 6.1 | 4.3 | /
COc1cccc(-c2nc3ccc(O)cc3c(=O)o2)c1 | 7.3 | -3.3 | 39.1 | 45.4 | 54.7* | 30.9
COc1ccc(C(=O)Cn2c(NCCCO)nc3ccccc32)cc1OC | 2.6 | 10.9 | -2.0 | -8.7 | -0.9 | /
Cc1ccnc(NC(=O)COC(=O)C2COc3ccccc3O2)n1 (stereo not given) | / | -1.0 | -2.6 | -3.3 | 64.0* | 10.1
Cc1ccc(S(=O)(=O)N(C)CC(=O)O/N=C(\N)c2cccc(Br)c2)cc1 | -17.5 | 18.6 | 24.0 | 25.6 | 49.8* | 52.0*
Cc1cccc(C)c1OCC(=O)NCC1COc2ccccc2O1 (stereo not given) | -25.7 | 19.2 | -15.4 | 27.7 | 3.5 | /
SMILES | PfHsp90 yeast 2 | NLRP3 yeast inh | TIM10 inh | tim23-1 inh | tim10-1 inh | tim10-1 conf
c1csc(-c2nc3ccccn3c2NC2CCCCC2)c1 | 3.0 | 21.5 | 31.4 | 27.4 | 47.6* | 33.0*
O/N=C/c1ccc(OCc2ccccc2)c(Br)c1 | -8.7 | / | / | / | / | /
C=CCOc1ccccc1/C=c1\sc2nc(=O)c(C)nn2c1=O | -7.3 | -3.5 | 30.4 | 47.4 | 44.8* | 50.5*
Cc1cc(Cl)ccc1NC(=S)NCCC(c1ccccc1)c1ccccc1 | -25.0 | 3.5 | 30.5 | 12.5 | 40.5* | 14.9
CC(C)c1ccc(S(=O)(=O)N2CCN(C(=O)CCNS(=O)(=O)c3ccccc3F)CC2)cc1 | 3.9 | 11.6 | 14.3 | 18.6 | 9.2 | /
CC1CCN(c2ccccc2NC(=O)c2ccc(F)cc2)CC1 | 35.3 | 5.1 | 18.7 | 25.2 | 26.1 | /
O=C(N/N=C/c1c(Cl)cccc1Cl)c1cccc(F)c1 | -17.7 | 21.6 | 1.7 | 12.6 | 12.8 | /
CCCOc1ccc(N2C(=O)CC(N(CCC)C(=O)CCC(=O)O)C2=O)cc1 (stereo not given) | -6.6 | 32.1 | -4.5 | -8.7 | -29.6 | /
N#CCC(=O)c1ccccc1Oc1ccc(Cl)cc1 | -12.1 | 10.1 | 21.5 | 46.9 | 49.8* | 28.7*
Cc1cccc2cc(-c3nc4ccc(C(=O)O)cc4[nH]3)c(=O)oc12 | -30.9 | 17.7 | 5.0 | -0.7 | 5.2 | /
Cc1ccc(NC(=O)c2ccc(Cl)c(N3C(=O)C=CC3=O)c2)cc1 | 124.3* | -0.9 | 26.5 | 12.7 | 67.7* | 78.8*
Cc1ccc(-c2nnnn2-c2ccc(C)cc2)cc1 | -22.1 | 27.3 | 27.0 | 45.5 | 32.8 | /
O=C(NC(=S)Nc1ccc(N2CCOCC2)cc1)c1cccc(Cl)c1 | -0.8 | 24.6 | 22.4 | 46.3 | 40.6* | 23.8
Cn1c(/C=C/c2ccc(Br)cc2)c([N+](=O)[O-])c(=O)n(C)c1=O | -48.3 | 39.8 | 22.8 | 29.7 | 41.8* | 24.8
O=S(=O)(c1ccc(NC(=S)NN=Cc2ccccc2O)cc1)N1CCCCC1 | -10.7 | / | / | / | / | /
CCOC(=O)/C(=N/Nc1ccccc1)c1csc(Nc2ccccc2)n1 | 0.7 | 13.9 | 34.3 | 37.5 | 48.1* | 19.1
Cc1cccc(NC(=O)c2cnn(-c3ccccc3)c2C)c1C | 10.8 | 40.2 | -14.6 | 19.1 | -13.8 | /
CCC(=O)NC(=S)NNC(=O)c1ccc(O)cc1 | 9.7 | 24.3 | 4.5 | 13.3 | 2.2 | /
O=C(NC(=S)NNC(=O)c1cnccn1)c1ccc(Cl)cc1 | 71.3 | 12.7 | -29.1 | 14.3 | -17.4 | /
NC(=O)C1=CC2C3C=CC2(O)C(=O)OC3O1 (stereo not given) | -23.5 | / | / | / | / | /
N#CC(C(=O)Nc1ccc(Cl)c(Cl)c1)=C1Nc2ccccc2N1 | -10.1 | 12.8 | 7.2 | -10.5 | 44.9* | 19.5
Cc1cccc(OCC(=O)Nc2nccs2)c1C | -9.1 | -4.5 | 21.0 | 23.8 | 42.4* | 25.2
CN(C)CCn1cnc2c(c1=N)C(c1ccccc1)c1ccc3ccccc3c1O2 (stereo not given) | 27.0 | -1.9 | 3.2 | 7.5 | 9.1 | /
CCOC(=O)N1CCN(C(=O)CSc2nc3c([nH]c4ccccc43)c(=O)n2CC)CC1 | 10.0 | 4.4 | 2.8 | 15.1 | 6.2 | /
CCOc1cc(/C=C2\C(=O)N(Cc3ccc(C)cc3)C(C)=C2C(=O)OC)ccc1O | -10.8 | -2.6 | 28.1 | 46.9 | 44.1* | 24.6
